Our source for the outcome and AC50 values is PubChem BioAssay (EPA / NIEHS).

The source made the active and inactive calls. How the source made its calls: active means hit-call score of the fitted dose curve at least 0.9, where 1 is the maximum; inactive means score below 0.9.

Read-out in this experiment: flavin-containing dimethylaniline monooxygenases 3 (FMO3), FMO3 (gene 2328)
Briefly: LTEA_HepaRG_FMO3: Life Technologies and Expression Analysis (LTEA) Assay for flavin-containing dimethylaniline monooxygenases 3 (FMO3) using HepaRG (AID 2283453).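 On AC50: FMO3 transcript by TaqMan qRT-PCR normalized to ACTB GAPDH and POLR2A.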 As to conditions: mRNA level, 48 h; actives raise or lower the signal. The protocol: LTEA_HepaRG is a cell based, multiplexed-readout assay that uses HepaRG, a human liver cell line, with measurements taken at 48 hours after chemical dosing on a 96-well plate.LTEA_HepaRG_FMO3 is one of 102 assay component(s) measured in the LTEA HepaRG cell culture assay. It is a marker of NR mediated metabolism.Data from the assay component LTEA_HepaRG_FMO3 was analyzed into 1 endpoint. This assay endpoint, LTEA_HepaRG_FMO3, was analyzed with bidirectional fitting relative to DMSO as the negative control and baseline of activity. Using a type of inducible reporter, measures of mRNA induction for gain or loss-of-signal activity can be used to understand regulation of transcription factor activity. To generalize the intended target to other relatable targets, this assay endpoint is annotated to the oxidoreductase intended target family, where the subfamily is […].
A total of 1060 chemcials from the ToxCast library were tested in eight-point concentration-response experiments. Cell culture and cytotoxicity assays were conducted at Thermo Fisher Scientific's Custom Services facility (Madison, WI). A single lot of human HepaRG cells (Thermo Fisher Scientific, Frederick, MD) was used for the cell culture experiments. 96-well format collagen type I coated plates of human HepaRG cells were prepared using established methods. Briefly, cryopreserved HepaRG cells were thawed, plated at a density of approximately 100,000 cells/well in HepaRG Thaw, Plate, and General Purpose media (HPRG770, Thermo Fisher Scientific), and incubated for 48 hours. 0.5% DMSO was selected as vehicle control to balance the requisite need of DMSO in HepaRG cultures to maintain differentiation (for example, baseline metabolism, proportions of hepatocytes vs. cholangiocytes), while enabling further hepatic receptor pathway activation (for example, PXR and CAR) in response to chemical exposure. 48 hours after plating, the culture medium was replaced with HepaRG Serum-Free Incudtion Media. Cells were exposed to each test chemical in duplicate and maintained in CO2 incubators for another 48 hours. Chemical plates were thawed to room temperature and 200x concentrations of treatment groups were prepared. 8-point conentration-reponse curves were made with the highest exposure at 100 uM, followed by half-log dilutions, all in 0.5% DMSO. Each test plate contained variouse controls, induction positive controls (1mM phenobarbital), cytotoxicity positive controls ([…] aflatoxin B1), vehicle controls (0.5% DMSO), and total lysis controls (0.5% DMSO). Cell morphology images were taken using an Essen IncuCyte FLR automated microscope, with six 96-well plates imaged in about 24 minutes. Images were captured and exported and JPEG files. Spent culture media was transfered to black-well plates for the LDH assay, and remaining media was sorted at -80 C for later use. Cells were treated with RLT buffer and frozen until shipped for gene expression analysis. Total RNA was isolated from the cell suspension in 75 uL of Buffer RLT (Qiagen, Germantown, MD 20874) by Quintiles/Expression Analysis (Durham, NC) using a custom isolation procedure. Total RNA from each plate well was transferred to a preamplification plate. Fluidigm's 96.96 Dynamic ArrayTM (Fluidigm, Amsterdam, the Netherlands) technology was used for gene expression analyses by quantitative reverse transcription polymerase chain reaction (qRT-PCR, performed by Quintiles/Expression Analysis, Durham, NC)89. Standard TaqManTM Assays (Applied Biosystems/ThermoFisher Scientific, Foster City, CA) were used to assess the expression of 93 genes selected based on their selectivity and sensitivity to important hepatic receptors known to be modulated by environmental chemicals; importance in human hepatocyte functionality; and hepatotoxicity. […]
Turning to `COC(=O)c1ccccc1N`, the call was inactive. With `CC(C)(C)OOC(=O)c1ccccc1`, the compound was called inactive. The term AC50 denotes the concentration at which the activity in the assay is half-maximal. As for `CC(C)(C)C(O)(CCc1ccc(Cl)cc1)Cn1cncn1` (stereo not given), the half-maximal activity concentration (AC50) was 76.7 µM (active). As for `Clc1ccccc1Cl`, the result was inactive. As for `O=C(N[C@H](c1ccccc1)[C@@H]1CN2CCC1CC2)c1c(Cl)ccc(C(F)(F)F)c1Cl`, the AC50 was 65.9 µM (active).

On to `CC(C)(O)c1cnn2c(-c3ccc(F)c(-c4c(F)cccc4C#N)c3)cnc2n1`, for which the compound was called inactive.

On to `Nc1ccc(Oc2ccc(N)cc2)cc1`, for which the compound was classed as inactive.

For the compound `CC(O)CCO` (stereo not given), the compound was classed as inactive. As to `O=C(Oc1ccc(Br)cc1)N1CCN2CCC1CC2`, the call was inactive. As for `CCC12COCN1COC2`, the compound was called inactive. On the same count and under the same terms, for `[Cl-].[Cl-].[Hg+2]` the value was “inactive”. For the compound `O=C1CCCO1`, the result was inactive. Consider `Oc1ccc2ccc3cccc4ccc1c2c34`, for which the call was inactive.

As for `O=C(O)C1C2CCC(O2)C1C(=O)O` (stereo not given), the AC50 was 56.4 µM (active). As for `CCN(CC)CCO`, the result was inactive. With `c1ccc(NNc2ccccc2)cc1`, the call was inactive. With `O=C(Nc1ccccc1)c1ccccc1I`, the concentration at half-maximal activity (AC50) was 50 µM (active). Consider `c1ccc(N=Nc2ccccc2)cc1`, for which the compound was called inactive. Regarding `CC(C)COC(=O)c1ccccc1C(=O)OCC(C)C`, the compound was classed as inactive. Regarding `CS(=O)(=O)NC(=O)c1cc(Oc2ccc(C(F)(F)F)cc2Cl)ccc1[N+](=O)[O-]`, the outcome was inactive.

In the case of `CCNS(=O)(=O)C(F)(F)C(F)(F)C(F)(F)C(F)(F)C(F)(F)C(F)(F)C(F)(F)C(F)(F)F`, the AC50 was 75.9 µM (active). Regarding `C[C@]12C=CC3=C4CCC(=O)C=C4CC[C@H]3[C@@H]1CC[C@@H]2O`, the half-maximal activity concentration (AC50) is 20.3 µM (active). Regarding `CNC(=O)Oc1cccc2c1OC(C)(C)C2`, the compound was called inactive. Regarding `O=[N+]([O-])C(Br)(CO)CO`, the compound was classed as inactive. Turning to `CC(C)(C)OOC(C)(C)CCC(C)(C)OOC(C)(C)C`, the call was inactive. In the case of `[As]#[In]`, the compound was classed as inactive. Regarding `Cc1ccc(N)cc1`, the result was inactive. `C=CCc1ccc2c(c1)OCO2`: the outcome was inactive.

`C[N+](C)(C)CC1CO1` (stereo not given): the call was inactive. As to `CCCCC(CC)COC(=O)c1ccc(C(=O)OCC(CC)CCCC)c(C(=O)OCC(CC)CCCC)c1` (stereo not given), the call was inactive.

Consider `CN(C)c1ccccc1`, for which the result was inactive.

`CC(C)(OOC(C)(C)c1ccccc1)c1ccccc1`: the result was inactive.

Regarding `CO[C@@H]1[C@H](OC(=O)NC(=O)CCl)CC[C@]2(CO2)[C@H]1[C@@]1(C)O[C@@H]1CC=C(C)C`, the compound was called inactive.

For `O=Cc1ccco1`, the outcome was inactive. In the case of `CCCCCOC(=O)c1ccccc1C(=O)OCCCCC`, the compound was classed as inactive. In the case of `COP(=S)(OC)SCN1C(=O)c2ccccc2C1=O`, the compound was called inactive. As for `CCOc1cccc(C2(N3CCN(c4ccccc4)CC3)CCC(C)CC2)c1` (stereo not given), the result was inactive. In the case of `CC(C)N(Cc1ccccc1)C(=O)C(C)(C)C`, the outcome was inactive. For `Clc1ccc(C(c2ccc(Cl)cc2)C(Cl)Cl)cc1`, the result was inactive.

`Clc1ccc(Cl)c(Cl)c1`: the outcome was inactive.
